Source: PubChem
A selection: hits, their analogues and other compounds. The true share with any hit is near 21%.
SARS PLpro yeast-1: SARS-CoV PLP inhibition in yeast. S. cerevisiae expressing SARS-CoV PLpro, growth rescue. Potency, µM (series often up to 32.9 µM), usual class: activators. hit rate 0.19% among 330,000. AID 485353; calls by dose curve; note: nearly all actives have a fitted effect of over 55% in size
NS1 inh: inhibitors of influenza NS1 protein function. hit rate 0.4% among 270,000. Potency, µM (top dose mostly 46.1 µM). AID 2326; calls by dose curve; note: actives are rising curves; nearly all actives have a fitted effect of over 50% in size
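Read-out: OD600 growth recovery of NS1-expressing budding yeast. Cells grown overnight at 30C in -URA glucose medium, washed, resuspended and diluted 1:100 in 2% galactose assay medium, pH 6.0. Same strain lacking NS1 served as positive control.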
Pf growth 96h: P. falciparum growth inhibition at 96 hours; P. falciparum luciferase reporter growth, 96 h; Potency, µM (titrated, usually from 28.7 µM), usual class: inhibitors; hit rate 6.9% among 320,000; AID 504834
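Compounds incubated with erythrocytes infected by luciferase-expressing P. falciparum (2% hematocrit, 0.05% parasitemia final) for 96 hours, 37 C in 5% CO2. Growth inhibition scored as decreased luciferase luminescence.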
Pf growth 48h: inhibits P. falciparum growth in the first generation, 48 h; AID 504832; Potency, µM (highest dose often 28.7 µM), usual class: inhibitors; hit rate 5.9% among 310,000; P. falciparum luciferase growth in erythrocytes, 48 h
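First compound was added to culture medium, then infected red cells at 0.1% parasitemia and 2% hematocrit (final). After incubation at 37 C under 5% CO2, luciferase detection reagent was dispensed and light output recorded.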
Cycloheximide cs: counter-screen hit for Shiga toxin inhibitors, cycloheximide; cell reporter, cycloheximide protein synthesis inhibition counterscreen; max response, %; hit rate 12% among 300,000; in the data active = max response mostly above about 13%, no sharp cut-off; inactive = mostly below about 14%; note: read at 38.3 µM for the half of the compounds with a filed dose
Shiga inhibitor: Shiga toxin inhibition; Vero cells, Shiga toxin protein synthesis inhibition reporter; inhibition, % at 38.7 µM; hit rate 9.2% among 290,000; in the data active = inhibition mostly above about 28%, no sharp cut-off; inactive = mostly below about 43%
SARS PLpro yeast-2: Validates SARS-CoV PLpro inhibitor hits in yeast; shares compounds with SARS PLpro yeast-1; yeast expressing SARS-CoV PLpro, growth phenotype rescue; calls only; hit rate 19% among 1,000; AID 652038; call rule not given here
Hits are given with their value; 0 = inactive; ? = inconclusive; - = not tested or not shown; + = active, no number. Unless noted, calls come from the whole dose curve; as a rule, active = well fitted inhibition curve with a large enough effect; inconclusive = small, poorly fitted or top-dose-only effect, or another doubt; inactive = no such curve, though single readings can be large or run the other way.

SMILES	SARS PLpro yeast-1	NS1 inh	Pf growth 96h	Pf growth 48h	Cycloheximide cs	Shiga inhibitor	SARS PLpro yeast-2
O=S(=O)(NCc1cn2ccccc2n1)c1cc(F)ccc1F	0	0	0	0	0	0	-
CCOc1ccc(NC(=O)NC2CCOC(C)(C)C2)cc1 (stereo not drawn)	?	0	0	?	0	0	0
COc1ccccc1C(=O)Nc1cccc2c1CCCC2	?	0	?	0	0	0	0
Cc1ccc(C)c(OCC(=O)Nc2cc(C(=O)O)cc(C(=O)O)c2)c1	0	0	0	?	0	0	-
O=C(c1cc(Cl)ccc1O)N1CCN(S(=O)(=O)Cc2ccccc2)CC1	0	-	-	-	-	-	-
CCN1C(=O)[C@H]2[C@H]3CN=C(SCC(=O)c4ccccc4)N3[C@@](C)(C(=O)OC)[C@H]2C1=O	-	-	-	-	-	-	0
CC(=O)Nc1ccc(NC(=O)Cc2sc(C)nc2-c2ccc(C)cc2)cc1	?	0	?	0	0	0	0
NC(=O)c1cc2ccccc2o/c1=N/NC(=O)c1cccc(Cl)c1	0	0	0	0	0	0	-
Cc1ccn2c(NC3CCCC3)c(-c3ccncc3)nc2c1	0	-	?	0	0	0	-
CC1CN(C(=O)Cn2c(C(F)(F)F)nc3ccccc32)CC(C)O1 (stereo not drawn)	?	0	0	-	0	0	0
CNc1nc(-c2ccccn2)nnc1-c1ccccc1	?	0	?	-	0	0	0
Cc1ccc2c(CSc3nnc4ccccn34)cc(=O)oc2c1C	3.5µM	0	0	0	0	60	0
C/C(=N\NC(=O)c1ccc(-c2ccccc2)cc1)c1ccco1	0	0	?	?	0	0	-
CC(CC(=O)Nc1ccc(F)c([N+](=O)[O-])c1)c1ccccc1 (stereo not drawn)	?	0	0	0	0	0	0
CCCCNC(=O)Nc1ccccc1CC	0	0	0	0	0	0	-
O=C(/C=C/c1ccc(F)cc1)NCCc1ccc2c(c1)OCCO2	3.98µM	0	0	0	0	0	0
Cc1cc(Cl)ccc1OCC(=O)N/N=C1\CC2C=CCC12 (stereo not drawn)	?	0	0	0	0	0	0
COc1ccccc1CN1CCC(n2nccc2NC(=O)CCOc2ccccc2)CC1	0	0	0	0	0	0	-
O=C(Nc1ccc(F)cc1F)c1cc(=O)n(-c2ccccc2)c(=O)[nH]1	0	-	0	0	0	0	-
CC(C)CNC(=O)c1cc([N+](=O)[O-])ccc1N1CCOCC1	?	0	0	0	0	0	0
COc1ccc(CNC(=S)NC2CCCC2)cc1	?	0	0	0	0	0	+
CNC(=S)N/N=C(\C)c1cccc([N+](=O)[O-])c1	13µM	0	0	0	0	0	0
CC1CCCCC1NC(=O)NC(=O)CCl (stereo not drawn)	?	0	?	8.28µM	0	0	+
COc1ccc(C(c2oc(CO)cc(=O)c2O)c2oc(CO)cc(=O)c2O)cc1	4.47µM	0	?	0	0	0	+
CCN(CC)S(=O)(=O)c1cccc(C(=O)N/N=C/c2ccc(O)c(O)c2O)c1	5.01µM	0	0	0	0	0	+
SMILES	SARS PLpro yeast-1	NS1 inh	Pf growth 96h	Pf growth 48h	Cycloheximide cs	Shiga inhibitor	SARS PLpro yeast-2
Cc1cc(NS(=O)(=O)c2ccc(NC(=S)Nc3ccc(Cl)cc3C)cc2)no1	0	0	0	0	0	0	-
O=C(CSc1nc(-c2ccco2)cc(C(F)(F)F)n1)Nc1ccc2c(c1)OCO2	?	0	0	0	0	0	+
O=C(c1ccc(-n2c(SCc3cccc(F)c3)nc3ccccc3c2=O)cc1)N1CCOCC1	3.16µM	0	0	?	0	0	+
Cc1cccc(C)c1NC(=S)N(CCN(C)C)Cc1cccs1	0	-	?	0	0	0	-
O=C(Nc1ccc(NC(=O)c2ccc(Cl)cc2Cl)cc1)c1ccc2c(c1)OCO2	0	0	?	0	0	0	-
COc1cc(CNc2ccc(C(=O)O)cc2)cc(Br)c1OCC(=O)NC(C)(C)C	0	0	0	0	0	0	-
COc1ccc(NCN2C(=O)CCC2=O)cc1	?	0	0	-	0	0	0
C(=N\NC(=Nc1ccccc1)c1ccccn1)/c1ccccn1	?	0	0	?	14.1	0	?
O=C(Cc1ccccc1)Oc1coc(CSc2ncccn2)cc1=O	0	-	0	0	0	0	-
COc1cc(OC)cc(C(=O)N[C@H](C(=O)OCC(=O)Nc2cccc(F)c2)C(C)C)c1	3.5µM	0	0	0	0	0	0
COc1ccc(-n2nc(C#N)c(Cl)cc2=O)cc1	0	-	0	0	0	0	-
Cc1ccc(N=C2C(=O)Nc3ccccc32)cc1	0	0	0	0	0	0	-
O=C1C[C@@H](c2ccc(O)c(O)c2)Oc2cc(O[C@H]3O[C@@H](CO)[C@H](O)[C@@H](O)[C@@H]3O)cc(O)c21	-	-	-	-	0	0	-
Cc1nc2ccc(Cl)cc2nc1C	0	0	0	0	0	0	-
CCOC(=O)C1CCN(C(=O)COc2cccc(C)c2)CC1	3.55µM	0	0	0	0	0	0
O=C(Cc1cc(=O)[nH]c(=O)[nH]1)N1CCN(C(=O)c2ccco2)CC1	1.78µM	0	0	0	0	0	0
CCOc1ccc(C(CC(=O)O)NC(=O)C(c2ccccc2)c2ccccc2)cc1OC (stereo not drawn)	0	-	0	?	-	-	-
COC(=O)c1sc(NC(=S)NC(=O)c2cccc(Br)c2)nc1C	?	0	0	0	34.2	70.1	?
CCSc1nnc(N(CCC(=O)O)CCC(=O)O)s1	?	0	0	0	0	0	0
O=C(CN(Cc1ccccc1)C(=O)c1cccc([N+](=O)[O-])c1)Nc1c(Cl)cc(Cl)cc1Cl	0	0	0	0	0	0	-
S=C(NCc1ccccc1)N/N=C/c1cccs1	5.62µM	0	?	7.38µM	0	0	+
Cc1cccc(C)c1NC(=O)NN(C(=O)c1ccccc1)C(C)(C)C	2.5µM	0	0	0	0	0	0
CCCNC(=S)N1CCC(NC(=O)c2ccc(C)cc2)CC1	0	0	0	?	0	0	-
CCOC(=O)Cc1csc(NC(=O)c2cc(-c3ccncc3)nc3ccccc23)n1	0	-	0	?	-	-	-
CCNC(=S)NNC(=O)c1ccccn1	?	0	?	?	0	0	0
O=C(Cc1cccs1)Nc1nnc(SCc2cccc3ccccc23)s1	0	0	0	0	0	0	-
C/C(=N\NC(N)=S)c1ccc(Cl)s1	10µM	0	?	0	0	0	?
Cn1c(=O)n(C)c2cc(N3CCCCC3)c(NC(=O)c3ccccc3)cc21	0	0	?	?	0	0	-
Cc1ccc(NC(=O)COc2ccccc2)c(NC(=O)c2ccco2)c1	0	0	0	0	0	0	-
CCCn1c(=O)c2[nH]c(-c3ccc(S(=O)(=O)O)cc3)nc2n(CCC)c1=O	-	0	0	0	-	-	-
